Screening data deposited in PubChem BioAssay by The Scripps Research Institute Molecular Screening Center.
In the library only some 3.5% were active in any assay of this set; here they are far more common.
MITF primary – human MITF inhibition, primary screen; AlphaScreen MITF homodimerization, bead proximity signal; 650,000 tested, 0.91% active; inhibition, % at 2.6 µM; in the data active = inhibition above about 50%
FBW7 act – human FBW7 E3 ligase activation, primary screen; Q969H0; AID 1259310; AlphaScreen FBW7–phospho-cyclin E peptide binding, activator screen; normalized activity (activation), % at 26.1 µM; 650,000 tested, 0.13% active; in the data active = normalized activity above about 1.9%;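 note: purified mutant Fbw7 with reduced substrate affinity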
TEAD-YAP block – TEAD-YAP interaction inhibition; HEK-TIYL cells, TEAD-Gal4/YAP UAS-luciferase luminescence; inhibition, % at 9.12 µM; 640,000 tested, 1.4% active; AID 1259422; in the data active = inhibition above about 32%
GPR151 activ – activators of human GPR151. Q8TDV0. PathHunter beta-arrestin GPR151 cells, luminescence. activation, % at 11.2 µM. 650,000 tested, 1% active; in the data active = activation above about 4.9%
GPR151 confirm – confirmation of human GPR151 activators; activation, % at 11.2 µM; shares compounds with GPR151 activ; AID 1508609; 6,700 tested, under 10 active; GPR151 PathHunter beta-arrestin cells, luminescence, 90 min; % of EA-reagent control over plate median;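 active = mean percent activation across replicates above the confirmation screen cutoff of 4.91%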
GPR119 counter – counter-screen for GPR151 activators: effect on human GPR119 | shares compounds with GPR151 activ | GPR119 PathHunter beta-arrestin cells, luminescence, 90 min; 0 = compound-well median, 100 = enzyme-acceptor control | activation, % at 11.2 µM | 6,700 tested, 0.3% active;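 active = mean percent activation in the counterscreen above 29.09%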;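 note: counterscreen on off-target GPR119 to flag nonselective hits from the GPR151 activator screen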
Each line names hits and unclear results; the compound was inactive in the other large screens (follow-up assays come after a bar, where shown); ! = not confirmed by another sample.

CNC(=O)Cc1cn(Cc2ccccc2)c2ccccc12	none
Cc1cccc(NC(=O)COc2ccc(Br)c(C)c2)c1	none
OC(COc1cccc2ccccc12)CN1CCNCC1 (stereo not drawn)	GPR151 activ 11.9 | GPR151 confirm inactive | GPR119 counter inactive
O=C(NCc1ccc(F)cc1)C(=O)Nc1ccc2nc3n(c(=O)c2c1)CCCCC3	none
Cc1nc(N2CCC(C)CC2)nc(N)c1[N+](=O)[O-]	none
Cn1c(=NC(=O)c2ccc(Br)s2)sc2cc(F)ccc21	none
COc1ccccc1C1NC(=S)NC2=C1C(=O)CCC2 (stereo not drawn)	none
COc1ccc(CC2(CCC(=O)NCc3cnn(C)c3C)CCC(=O)N2)c(F)c1 (stereo not drawn)	GPR151 activ 5.1 | GPR151 confirm inactive | GPR119 counter inactive
O=C(COc1ccc2ccc(=O)oc2c1)c1ccc(N2CCCC2)cc1	none
Cc1nc2nc(SCC(=O)NC3CCCCC3)nn2c(C)c1Cc1c(F)cccc1Cl	GPR151 activ 6.4 | GPR151 confirm inactive | GPR119 counter inactive
O=C1NCCN(CC2CCCCC2)C1CC(=O)N1CCCO1 (stereo not drawn)	none
Cc1cc2c(cc3c(=O)n(CC(=O)N4CCCC(C)C4)nc(C)n32)s1 (stereo not drawn)	none
COc1ccc(OC)c(Nc2nc(-c3cccnc3)cs2)c1	none
O=C(COc1ccccc1)Nc1ccc2oc(-c3ccccc3)nc2c1	GPR151 activ 6.3 | GPR151 confirm inactive | GPR119 counter inactive
O=S(=O)(Nc1ccc2c(c1)OCO2)c1ccc(Oc2ccc(Br)cc2)cc1	none
CC(C)(C)c1ccc(/C=N/Nc2ccc(S(N)(=O)=O)cc2[N+](=O)[O-])cc1	GPR151 activ 5.0 | GPR151 confirm inactive | GPR119 counter inactive
FC(F)(F)c1cccc(-c2cnnc(N3CCN(c4ccccn4)CC3)n2)c1	GPR151 activ 15 | GPR151 confirm inactive | GPR119 counter inactive
Cc1ccc(NCc2nc3ccccc3n2Cc2ccccc2)cc1	none
CCC1Sc2cc(S(=O)(=O)CCC(=O)NCc3cccnc3)ccc2NC1=O (stereo not drawn)	GPR151 activ 7.5 | GPR151 confirm inactive | GPR119 counter inactive
CS(=O)(=O)NN1C(=O)c2ccccc2NC1c1nc2ccccc2[nH]1 (stereo not drawn)	none
COC(=O)Nc1ccc(S(=O)(=O)N2CCCC(C(=O)O)C2)cc1 (stereo not drawn)	GPR151 activ 11 | GPR151 confirm inactive | GPR119 counter inactive
CCCc1nnc(-c2cc3ccccc3n2Cc2cccc(C)c2)o1	none
O=C(COc1ccccc1)Nc1nnc(-c2ccccc2)o1	GPR151 activ 6.0 | GPR151 confirm inactive | GPR119 counter inactive
Cc1nnsc1C(=O)N/N=C/c1ccccc1	none
COC(=O)CCC(=O)Nc1ccc(OC)c(Cl)c1	GPR151 activ 6.0 | GPR151 confirm inactive | GPR119 counter inactive
COc1cc(OC)cc(-c2noc(C3CCN(S(=O)(=O)c4ccc(Cl)cc4)CC3)n2)c1	GPR151 activ 5.2 | GPR151 confirm inactive | GPR119 counter inactive
C=CCOc1ccccc1CN1CCN(Cc2ccsc2)C(CCO)C1 (stereo not drawn)	GPR151 activ 6.1 | GPR151 confirm inactive | GPR119 counter inactive
CC(=O)Nc1ccc(S(=O)(=O)NCCNC(=O)c2ccccc2F)cc1	GPR151 activ 6.3 | GPR151 confirm inactive | GPR119 counter inactive
CN(C1CCCCC1)S(=O)(=O)c1ccc(S(=O)(=O)NCC2CC2)cc1	none
O=C1c2cccc3cccc(c23)N1Cc1c(O)ccc2ccccc12	GPR151 activ 5.5 | GPR151 confirm inactive | GPR119 counter inactive
COc1ccc(C(C)n2c(C)c3c(C)nnc(C)c3c2C)cc1 (stereo not drawn)	GPR151 activ 11.3 | GPR151 confirm inactive | GPR119 counter inactive
CC(C)/C(=N\NC(N)=S)c1ccccc1	GPR151 activ 6.5 | GPR151 confirm inactive | GPR119 counter inactive
CN1CCN(C(=O)c2c(NC(=O)c3ccccc3Cl)sc3c2CCC(C(C)(C)C)C3)CC1 (stereo not drawn)	none
C=CCn1c(N)c(C(=O)NCCc2ccc(OC)c(OC)c2)c2nc3ccccc3nc21	GPR151 activ 14 | GPR151 confirm inactive | GPR119 counter inactive
COc1ccc(CCNC2CC(=O)N(c3ccccc3)C2=O)cc1 (stereo not drawn)	GPR151 activ 5.8 | GPR151 confirm inactive | GPR119 counter inactive
COc1cccc(N2C[C@@H]3C[C@@H](c4cc(=O)c5ccccc5[nH]4)N4CCC[C@@]34C2=O)c1	none
O=c1[nH]c(=S)c2c(n1-c1ccccc1)CCC2	GPR151 activ 5.9 | GPR151 confirm inactive | GPR119 counter inactive
COc1cccc(CC2(CO)CCN(C(=O)CN3CCCC(c4ccccc4)C3)CC2)c1 (stereo not drawn)	GPR151 activ 5.2 | GPR151 confirm inactive | GPR119 counter inactive
COc1cc2nc(=S)n3[nH]c(CCn4c(C)nc5ccccc54)nc3c2cc1OC	GPR151 activ 5.5 | GPR151 confirm inactive | GPR119 counter inactive
COc1cccc(CN2CCSCC2)c1OC	none
CN(C)S(=O)(=O)c1cccc(C(=O)n2ncc(C#N)c2N)c1	GPR151 activ 5.3 | GPR151 confirm inactive | GPR119 counter inactive
NC(=O)c1ccc2nc(N3CCN(c4ccccn4)CC3)sc2c1	GPR151 activ 8.1 | GPR151 confirm inactive | GPR119 counter inactive
CCOc1ccc(C2Oc3c(cccc3OC)C=C2[N+](=O)[O-])cc1OC (stereo not drawn)	none
Cc1c(Cl)cccc1NC(=S)N(CCCN1CCC(C)CC1)Cc1ccco1	none
CCOC(=O)CN(c1ccccc1Cl)S(=O)(=O)c1ccc(F)cc1	GPR151 activ 23 | GPR151 confirm inactive | GPR119 counter inactive
CC(=O)Nc1cc(-c2nc3ccccc3s2)ccc1C	none
COc1ccc(N2CC(NC(=O)Nc3ccccc3C(N)=O)CC2=O)cc1OC (stereo not drawn)	GPR151 activ 5.4 | GPR151 confirm inactive | GPR119 counter inactive
Cc1ccc(NC(=O)c2cnc(SCc3cccnc3)n(C)c2=O)cc1C	GPR151 activ 10.0 | GPR151 confirm inactive | GPR119 counter inactive
COc1ccc(CN2CCC(C(=O)N3CCc4ccccc4C3)CC2)cc1	none
O=C(c1ccc(Cl)cc1)N1CCN(c2ccc([N+](=O)[O-])c(NCc3ccco3)c2)CC1	GPR151 activ 6.0 | GPR151 confirm inactive | GPR119 counter inactive
O=C(COc1ccc(Br)cc1)N(c1ccccc1)C1C=CS(=O)(=O)C1 (stereo not drawn)	GPR151 activ 6.3 | GPR151 confirm inactive | GPR119 counter inactive
CS(=O)(=O)N(CC(=O)NCc1ccccc1)c1cccc(Cl)c1	GPR151 activ 6.1 | GPR151 confirm inactive | GPR119 counter inactive
Nc1cccc(-c2cnc3ccc(NC4CCOCC4)nn23)c1	none
